Source: the supplement of paper PMC8975748
Structures can show the parent of a compound that is named as a salt.

Each compound was assayed on Saccharomyces cerevisiae BY4741 SeMeCo community (assay: z-score of prototroph abundance vs DMSO median; higher = larger share of this subpopulation than in DMSO controls). Conditions: 10 µM; 24 h; SM minimal medium; subpopulation (auxotrophy): Prototroph.
Procedure: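 Fluorescent four-plasmid SeMeCo (self-establishing metabolically cooperating S. cerevisiae BY4741 community; plasmids pH-mRuby2, pL-mWasabi, pU-eCFP, pM-TagRFP657) was grown 24 h in minimal SM medium with each Selleck FDA-approved drug at 10 µM in 384-well plates. Cells were fixed and imaged by high-content confocal microscopy. For each auxotrophic subpopulation (and the prototroph), a z-score gives the deviation from the DMSO vehicle-control population median.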

SMILES | z-score of prototroph abundance
CC[C@H]1CN2CC[C@]3(C(=O)Nc4ccccc43)[C@@H]2C[C@@H]1/C(=C\OC)C(=O)OC [Rhynchophylline] | -0.9
CCN(CC)CCOC(=O)C(O)(c1ccccc1)c1ccccc1 [Benactyzine hydrochloride] | -0.56
COc1ccc(C=O)cc1 [p-Anisaldehyde] | 1.5
N#Cc1nn(-c2c(Cl)cc(C(F)(F)F)cc2Cl)c(N)c1[S+]([O-])C(F)(F)F (stereo not given) [Fipronil] | 0.88
CCC1=C[C@H]2CN3CCc4c([nH]c5ccccc45)[C@](C(=O)OC)(C2)[C@H]13 [Catharanthine] | 0.37
CCN(C)C(=O)Oc1cccc([C@H](C)N(C)C)c1 [Rivastigmine Tartrate] | 0.28
C#C[C@]1(O)C=C[C@H]2[C@@H]3CCC4=CC(=O)CC[C@@H]4[C@H]3CC[C@@]21CC [Gestodene] | 0.59
CN(C)C(=O)Oc1cccc([N+](C)(C)C)c1 [Neostigmine Bromide] | 0.27
CCCN1C[C@H](CSC)C[C@@H]2c3cccc4[nH]cc(c34)C[C@H]21 [Pergolide Mesylate] | 0.88
COc1ccc2c3c([nH]c2c1)C(C)=NCC3 [Harmaline] | 3.47
CN1c2ccccc2C(NCCCCCCC(=O)O)c2ccc(Cl)cc2S1(=O)=O (stereo not given) [Tianeptine sodium] | 0
C[C@@H]1O[C@@H](O[C@H]2C[C@@H](O)[C@]3(CO)[C@H]4[C@H](O)C[C@]5(C)[C@@H](C6=CC(=O)OC6)CC[C@]5(O)[C@@H]4CC[C@]3(O)C2)[C@H](O)[C@H](O)[C@H]1O [Ouabain] | 0.81
CC(C)(O)C(Cl)(Cl)Cl [Chlorobutanol] | -0.27
CN[C@@H]1[C@@H](O)[C@@H](O[C@@H]2[C@@H](O)[C@H](O[C@H]3O[C@H]([C@@H](C)O)[C@@H](O)[C@H](O)[C@H]3N)[C@@H](N)C[C@H]2N)OC[C@]1(C)O [Geneticin (G418 Sulfate)] | 0.1
CC(=O)OCC1=C(C(=O)O)N2C(=O)C(N)C2SC1 (stereo not given) [7-Aminocephalosporanic acid] | 0.2
C[N+](C)(C)CCCCCCCCCC[N+](C)(C)C [Decamethonium Bromide] | 0.58
CCOC(=O)Nc1ccc(NCc2ccc(F)cc2)cc1N [Retigabine] | 0.21
O=C(O[C@H]1C[C@H]2CC[C@@H](C1)[N+]21CCCC1)C(O)(c1ccccc1)c1ccccc1 [Trospium chloride] | 0.42
C=CC[C@]1(O)CC[C@H]2[C@@H]3CCC4=CC(=O)CCC4=C3C=C[C@@]21C [Altrenogest] | 0.56
Cc1cc(O)ccc1Cl [Chlorocresol] | 0.71

SMILES | z-score of prototroph abundance
CC(=O)O[C@H]1C[C@@H]2CC[C@@H]3[C@H](CC[C@@]4(C)[C@H]3C[C@H]([N+]3(C)CCCCC3)[C@@H]4OC(C)=O)[C@@]2(C)C[C@@H]1[N+]1(C)CCCCC1 [Pancuronium dibromide] | 0.97
CC[N+](C)(CC)CCOC(=O)C(O)(c1ccccc1)c1ccccc1 [Methylbenactyzine Bromide] | 1.09
CN1[C@@H]2C[C@@H](OC(=O)[C@H](CO)c3ccccc3)C[C@H]1[C@@H]1O[C@@H]12 [Scopolamine HBr] | 0.86
C=C(C)[C@H]1Cc2c(ccc3c2O[C@@H]2COc4cc(OC)c(OC)cc4[C@@H]2C3=O)O1 [Rotenone (Barbasco)] | -0.73
CCOC(=O)Nc1ccc(NCc2ccc(F)cc2)cc1N [Retigabine 2HCl] | 0.05
COC(=O)C1=CCCN(C)C1 [Arecoline HBr] | -0.55
CC[C@@H](C(N)=O)N1CCCC1=O [Levetiracetam] | 0.59
CN1[C@@H]2C[C@@H](OC(=O)[C@H](CO)c3ccccc3)C[C@H]1[C@@H]1O[C@@H]12 [Scopolamine HBr trihydrate] | 0.7
CN(C)[C@@H]1C(=O)C(C(N)=O)=C(O)[C@@]2(O)C(=O)C3=C(O)c4c(O)cccc4[C@@](C)(O)[C@H]3[C@H](O)[C@@H]12 [Oxytetracycline Dihydrate] | 0.77
NCCc1c[nH]c2ccc(O)cc12 [Serotonin HCl] | 0.67
C[CH2][Hg][S]c1ccccc1C(=O)[O-].[Na+] [Thimerosal] | -17.3
C[N+]12CCC(CC1)C(OC(=O)C(O)(c1ccccc1)c1ccccc1)C2 (stereo not given) [Clidinium Bromide] | 0.13
COc1ccc(C(CN(C)C)C2(O)CCCCC2)cc1 (stereo not given) [Venlafaxine] | 0.19
COc1ccc2[nH]cc(CCN)c2c1 [5-Methoxytryptamine] | -0.96
COc1cc2c(cc1OC)C1CC(=O)C(CC(C)C)CN1CC2 (stereo not given) [Tetrabenazine (Xenazine)] | 0.02
CC[C@@]1(O)C(=O)OCc2c1cc1n(c2=O)Cc2cc3ccccc3nc2-1 [Camptothecin] | 0.34
CN[C@@H]1[C@@H](O)[C@@H](O[C@@H]2[C@@H](O)[C@H](O[C@H]3O[C@H](CN)CC[C@H]3N)[C@@H](N)C[C@H]2N)OC[C@]1(C)O.CN[C@@H]1[C@@H](O)[C@@H](O[C@@H]2[C@@H](O)[C@H](O[C@H]3O[C@H]([C@@H](C)N)CC[C@H]3N)[C@@H](N)C[C@H]2N)OC[C@]1(C)O.CN[C@@H]1[C@@H](O)[C@@H](O[C@@H]2[C@@H](O)[C@H](O[C@H]3O[C@H]([C@@H](C)NC)CC[C@H]3N)[C@@H](N)C[C@H]2N)OC[C@]1(C)O [Gentamicin Sulfate] | 0.63
CN1[C@@H]2CC[C@H]1C[C@@H](OC(=O)[C@H](CO)c1ccccc1)C2 [Hyoscyamine] | 0.38
CNC1CC(N)C(O)C(OC2OC(CO)C(O)C3OC4(OC(C(N)CO)C(O)C(O)C4O)OC23)C1O (stereo not given) [Hygromycin B] | 0.64
O=c1cccc2n1C[C@@H]1CNC[C@H]2C1 [Cytisine] | 0.46
